Among the data in PubChem BioAssay (Tox21) are outcome and Potency values, retold here.

A short description of experiment [1]: qHTS RealTime-Glo MT Cell Viability Assay in HEK293 cells - 0 hour (AID 1224880). Further: top concentration of the series differs between compounds; nearly all actives have a fitted effect of over 45% in size. The essentials: (§1)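 600 cells/well were plated with the nonlytic NanoLuc/prosubstrate reagent, pre-incubated 5 h, then given 23 nL of compound in DMSO. Incubation at 37 C for 40 h, with luminescence from viable-cell-reduced substrate read repeatedly from 0 h.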
Experiment [2] is described as follows: A CellTox Green Cytotoxicity Assay to monitor cytotoxicity in HEK293 cells - 32 hour (AID 1224881). Further: nearly all actives have a fitted effect of over 40% in size. Further: potency means the concentration at half of the fitted maximal effect. A digest of the protocol: (§2)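 HEK293 cells, 600/well, were preincubated 5 hours and then exposed to compounds at 37 C for up to 40 hours. A cell-impermeant cyanine dye staining dead-cell DNA was read by fluorescence at 0, 8, 16, 24, 32 and 40 h time points.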
The nature of experiment [3]: A CellTox Green Cytotoxicity Assay to monitor cytotoxicity in HepG2 cells - 0 hour (AID 1224882). Further: nearly all actives have a fitted effect of over 35% in size. The essentials: (§3)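 HepG2 cells, 600/well, preincubated 5 h with CellTox Green dye, then exposed to Tox21 compounds in DMSO at 37 C for up to 40 h. Dead-cell DNA fluorescence read at the indicated time point.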
Experiment [4] can be described thus: A CellTox Green Cytotoxicity Assay to monitor cytotoxicity in HepG2 cells - 32 hour (AID 1224883). Further: nearly all actives have a fitted effect of over 50% in size. The essentials:
as §3

A short description of experiment [5]: A CellTox Green Cytotoxicity Assay to monitor cytotoxicity in HEK293 cells - 8 hour (AID 1224884). Further: nearly all actives have a fitted effect of over 35% in size. The essentials: as §2
The nature of experiment [6]: qHTS RealTime-Glo MT Cell Viability Assay in HepG2 cells - 16 hour (AID 1224885). Further: nearly all actives have a fitted effect of over 50% in size. The essentials:
(§4)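 Cell number in HepG2 cultures estimated from NanoLuc luminescence generated by metabolic reduction of a prosubstrate by living cells. The homogeneous, nonlytic format allowed repeated reads at 0, 8, 16, 24, 32 and 40 h of compound exposure.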

Experiment [7] can be described thus: qHTS RealTime-Glo MT Cell Viability Assay in HEK293 cells - 8 hour (AID 1224887). Further: top concentration of the series differs between compounds; nearly all actives have a fitted effect of over 50% in size. A digest of the protocol: as §1
A short description of experiment [8]: A CellTox Green Cytotoxicity Assay to monitor cytotoxicity in HEK293 cells - 16 hour (AID 1224888). Further: nearly all actives have a fitted effect of over 35% in size. The essentials:
as §2

Experiment [9] is described as follows: qHTS RealTime-Glo MT Cell Viability Assay in HepG2 cells - 0 hour (AID 1224889). Further: nearly all actives have a fitted effect of over 50% in size. The essentials: as §4
For orientation: Quantitative high-throughput screening tests each substance at several concentrations.

Experiment [10] can be described thus: A CellTox Green Cytotoxicity Assay to monitor cytotoxicity in HepG2 cells - 8 hour (AID 1224890). Further: nearly all actives have a fitted effect of over 45% in size. A digest of the protocol:
as §3

Experiment [11] can be described thus: qHTS assay to identify small molecule antagonists of the estrogen receptor alpha (ER-alpha) signaling pathway using the BG1 cell line in the presence of 0.1 nM 17-beta-estradiol - cell viability counter screen (AID 1259241). Further: nearly all actives have a fitted effect of over 40% in size. The essentials:
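CellTiter-Fluor read (30 min, 37C) on ER-alpha/ERE-luc VM7Luc4E2 cells; 22 hr compound treatment; agonist 0.1 nM E2 final; same-well multiplex.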

The nature of experiment [12]: qHTS assay to identify small molecule antagonists of the androgen receptor (AR) signaling pathway using the MDA cell line in the presence of 0.5 nM R1881 - cell viability counter screen (AID 1259242). Further: nearly all actives have a fitted effect of over 45% in size. The essentials:
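MDA-kb2 cells (MMTV-luciferase, AR/GR responsive) were treated with compounds plus 0.5 nM R1881 (final) for 16 hr at 37C, 0% CO2. Viability was then read in the same wells as live-cell protease fluorescence (CellTiter-Fluor, 30 min).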

The target in experiment [13] is Estrogen receptor (Homo sapiens) (UniProt P03372). The experiment can be described thus: qHTS assay to identify small molecule antagonists of the estrogen receptor alpha (ER-alpha) signaling pathway using the BG1 cell line in the presence of 0.1 nM 17-beta-estradiol (AID 1259244). Further: nearly all actives have a fitted effect of over 50% in size. The essentials:
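VM7Luc4E2 cells (endogenous full-length ER-alpha, 4×ERE-luciferase), kept 5 days in phenol red-free, charcoal-stripped FBS medium; 4,000 cells/well. Compounds added with 0.1 nM (final) 17beta-estradiol, 22 hr at 37C; luminescence read with ONE-Glo after 30 min.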

Experiment [14] can be described thus: qHTS assay to identify small molecule phospholipidosis (PLD) inducers (AID 1259344; active means well fitted curve in the direction sought with a large enough effect; an effect the other way counts as inactive or inconclusive). The essentials: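 Phospholipidosis is scored by imaging LipidTOX-stained pits in HepG2 cells exposed to compound for 24 h at 37 C; pit counts and integrated intensities per well and per cell serve as outputs.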
Experiment [15] is described as follows: qHTS assay to identify small molecule HDAC inhibitors (AID 1259364). Further: top concentration of the series differs between compounds; nearly all actives have a fitted effect of over 45% in size. A digest of the protocol:
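Wild-type HCT-116 cells, plated overnight at 37 C, exposed to compounds 2 hr at 37 C; luminogenic HDAC-Glo substrate then added 30 min at room temperature. Luminescence reports relative endogenous class I/II HDAC activity.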

Experiment [16] in a line: qHTS assay to identify small molecule HDAC inhibitors - cell viability counter screen (AID 1259365). The essentials: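 To flag cytotoxic hits, 1,500 wild-type HCT-116 cells per well, plated the day before, receive test compounds for 2hr at 37 C before CellTiter-Glo reagent and a luminescence read.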
A short description of experiment [17]: qHTS assay to identify small molecule agonists of the sonic hedgehog signaling (Shh) pathway - cell viability counter screen (AID 1259366). Further: nearly all actives have a fitted effect of over 50% in size. A digest of the protocol:
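Fluorescence from CellTiter-Fluor reports live cells in this counter screen. NIH/3T3-derived Gli1-Luc reporter cells receive test compounds for 24hr at 37C; reagent goes in at 23hr.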

Experiment [18] in a line: qHTS assay to identify small molecule antagonists of the sonic hedgehog signaling (Shh) pathway - cell viability counter screen (AID 1259367). Further: nearly all actives have a fitted effect of over 55% in size. The essentials:
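Cells: 3T3 Gli1-Luc, 2,000/well, 4 hr pre-incubation. Compounds in DMSO, then conditioned medium. Incubation 24 hr, 37C, 5% CO2. CellTiter-Fluor at 23 hr, 1 hr, fluorescence.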

The nature of experiment [19]: qHTS RealTime-Glo MT Cell Viability Assay in HEK293 cells - 24 hour (AID 1224886). A digest of the protocol: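 Homogeneous bioluminescent viability format in HEK293 cells (600 cells/well). Following 5 h at 37 C/5% CO2, 23 nL compound was pintooled; the signal was measured repeatedly during 40 h incubation.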
The target in experiment [20] is Androgen receptor (Homo sapiens) (UniProt P10275). The experiment can be described thus: qHTS assay to identify small molecule antagonists of the androgen receptor (AR) signaling pathway using the MDA cell line in the presence of 0.5 nM R1881 (AID 1259243). Further: nearly all actives have a fitted effect of over 50% in size. The essentials:
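MDA-kb2 cells (MMTV-luciferase, responsive to AR and GR) at 3,000/well, rested 5 h at 37C, 0% CO2, then given compounds plus 0.5 nM R1881 (final) for 16 hr. Luciferase read with ONE-Glo after 30 min at room temperature.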

Results filed as inconclusive are left out. The source made the active and inactive calls. Unless noted, the call rests on the fitted dose curve; in most records, active means well fitted curve in the direction sought with a large enough effect in the repeat runs; inconclusive means weak or mixed curves; inactive means no such curve, though single readings can be large; an effect the other way counts as inactive or inconclusive.

Estrogen receptor (Homo sapiens), sequence (P03372 whole entry, looked up): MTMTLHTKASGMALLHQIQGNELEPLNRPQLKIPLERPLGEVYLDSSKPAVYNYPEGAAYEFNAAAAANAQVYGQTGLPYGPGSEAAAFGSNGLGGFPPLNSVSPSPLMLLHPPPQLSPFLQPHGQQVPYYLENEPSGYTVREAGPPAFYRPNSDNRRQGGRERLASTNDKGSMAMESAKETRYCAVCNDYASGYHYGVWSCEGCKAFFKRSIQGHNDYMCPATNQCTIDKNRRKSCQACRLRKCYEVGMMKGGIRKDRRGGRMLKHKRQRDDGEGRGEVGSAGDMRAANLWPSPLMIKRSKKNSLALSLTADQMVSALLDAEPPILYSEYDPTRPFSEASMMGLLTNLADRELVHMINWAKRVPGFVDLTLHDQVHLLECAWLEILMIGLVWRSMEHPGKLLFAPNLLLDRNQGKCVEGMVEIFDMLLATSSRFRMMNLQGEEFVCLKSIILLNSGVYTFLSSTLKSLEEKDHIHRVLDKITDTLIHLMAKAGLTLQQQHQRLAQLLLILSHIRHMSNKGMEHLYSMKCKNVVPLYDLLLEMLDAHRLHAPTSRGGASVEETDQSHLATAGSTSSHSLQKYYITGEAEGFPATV
Androgen receptor (Homo sapiens), sequence (P10275 whole entry, looked up): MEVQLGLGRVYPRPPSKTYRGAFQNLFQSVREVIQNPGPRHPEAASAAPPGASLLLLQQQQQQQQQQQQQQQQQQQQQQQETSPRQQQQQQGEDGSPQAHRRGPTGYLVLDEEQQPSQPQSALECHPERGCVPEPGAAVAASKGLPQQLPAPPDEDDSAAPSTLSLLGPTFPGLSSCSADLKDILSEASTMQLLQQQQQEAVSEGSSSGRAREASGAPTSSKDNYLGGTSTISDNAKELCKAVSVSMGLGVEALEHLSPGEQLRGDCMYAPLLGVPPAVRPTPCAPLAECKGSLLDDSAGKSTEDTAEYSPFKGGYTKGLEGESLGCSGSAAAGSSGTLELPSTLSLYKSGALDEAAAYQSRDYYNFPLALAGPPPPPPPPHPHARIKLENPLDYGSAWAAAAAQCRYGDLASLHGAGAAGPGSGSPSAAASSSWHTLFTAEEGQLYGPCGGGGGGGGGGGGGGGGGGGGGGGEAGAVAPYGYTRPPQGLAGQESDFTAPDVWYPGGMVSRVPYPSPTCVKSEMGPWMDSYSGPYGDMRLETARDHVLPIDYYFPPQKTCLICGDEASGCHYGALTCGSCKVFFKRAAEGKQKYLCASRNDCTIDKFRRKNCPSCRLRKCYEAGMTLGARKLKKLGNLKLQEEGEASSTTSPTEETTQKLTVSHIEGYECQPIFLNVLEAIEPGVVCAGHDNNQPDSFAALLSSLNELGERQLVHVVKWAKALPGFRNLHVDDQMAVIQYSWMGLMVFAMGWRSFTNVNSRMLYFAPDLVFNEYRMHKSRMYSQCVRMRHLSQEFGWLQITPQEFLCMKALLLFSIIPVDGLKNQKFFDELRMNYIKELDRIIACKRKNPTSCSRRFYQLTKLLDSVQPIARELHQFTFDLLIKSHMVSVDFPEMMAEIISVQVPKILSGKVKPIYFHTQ

As for `N#CN`, the outcome in experiment [1], in [3], in [9], in experiment [11] and in experiment [16] was inactive. The Potency entry in experiment [2], in experiment [4], in [5], in [6], in experiment [7] and in [8] was “inactive” each time. The Potency result in experiment [10], in experiment [12], in experiment [13], in experiment [14], in experiment [15] and in experiment [17] was “inactive” in each case. Besides, the Potency result in [18] is “inactive”.
Take `Cc1ccc2cc(C)ccc2c1`: the outcome in [1], in experiment [3], in [9] and in experiment [11] was inactive. Also, the Potency entry in experiment [2], in [4], in experiment [5], in [6], in [7] and in experiment [8] was “inactive” each time. Besides, the Potency entry in [10], in experiment [12], in [15], in [17] and in experiment [18] was “inactive” in each case.
As to `CCN[C@H](C)Cc1cccc(C(F)(F)F)c1`, the call in experiment [1], in experiment [3], in [9], in [11] and in experiment [16] was inactive. The Potency entry in experiment [2], in experiment [4], in experiment [6], in experiment [19], in experiment [7] and in [8] was “inactive” throughout. The Potency result in experiment [10], in [12], in [14], in [17] and in experiment [18] was “inactive” in each case.
Take `O=c1[nH]c2ccccc2n1C1CCNCC1`: the call in [1], in [3], in experiment [9], in [11] and in [16] was inactive. The Potency entry in experiment [2], in experiment [5], in [6], in experiment [19], in [7] and in [8] was “inactive” in each case. Also, the Potency result in experiment [10], in [12], in experiment [20], in experiment [13], in experiment [15] and in [17] was “inactive” in each case. The Potency entry in [18] is “inactive”.
For the compound `CCOC(=O)COc1ccc(Cl)cc1Cl`, the call in [1], in experiment [3], in experiment [9] and in experiment [16] was inactive. Further, the Potency entry in experiment [2], in [4], in experiment [5], in experiment [6], in [7] and in [8] was “inactive” in each case. In addition, the Potency entry in experiment [10], in experiment [12], in [17] and in experiment [18] was “inactive” throughout.
In the case of `CC#Cc1cc(C)nc(Nc2ccccc2)n1`, the call in experiment [1], in experiment [3], in experiment [9], in [11] and in experiment [16] was inactive. The Potency entry in experiment [2], in experiment [4], in [5], in experiment [6], in [8] and in experiment [10] was “inactive” each time. In addition, the Potency result in experiment [12], in experiment [17] and in experiment [18] was “inactive” throughout.
As for `Clc1ccc(C(Cl)(Cl)Cl)cn1`, the compound was classed as inactive in experiment [1], in experiment [3], in experiment [9], in experiment [11] and in experiment [16]. For the same compound, the Potency in experiment [2] was 34.7 µM (active). For the same compound, the Potency result in [4], in [6], in [19], in experiment [7], in [10] and in experiment [12] was “inactive” in each case. The Potency result in experiment [20], in experiment [15], in experiment [17] and in [18] was “inactive” each time.
On to `CC1=C2[C@H]3OC(=O)[C@@H](C)[C@@H]3CC[C@@]2(C)C=CC1=O`, for which the compound was called inactive in experiment [1], in [3], in experiment [9], in [11] and in [16]. Besides, the Potency result in experiment [2], in experiment [4], in [5], in experiment [6], in experiment [7] and in [8] was “inactive” in each case. The Potency result in experiment [10], in [12], in experiment [14], in [15], in experiment [17] and in [18] was “inactive” in each case.
